From PubChem BioAssay (NCI)
Compounds without any hit were thinned out: in the full panel of roughly 79,000, 15% have a hit. Values without a mark were called inactive. Calls of active or inactive are those of the source. Cut-off read from the data, not from the text of the source: active = growth inhibition above about 70%; inactive = the rest.

Key:
[1] = NCI Yeast Anticancer Drug Screen. Data for the rad50 strain (AID 155);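 note: 0% = growth of vehicle-only cultures of the same strain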; details: S. cerevisiae rad50 strain growth inhibition, hits give high values
Procedure, shortened: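 Cells are treated with compound, grown, and their growth is then scored against vehicle-only cultures of the same repair-deficient yeast strain.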

[2] = NCI Yeast Anticancer Drug Screen. Data for the mec2-1 strain (AID 157); details: S. cerevisiae mec2-1 strain, hits give high values
Procedure, shortened: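 mec2-1 yeast strain, carrying an alteration in DNA damage repair or cell cycle control, was exposed to compounds; growth inhibition was measured relative to vehicle-treated controls.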

[3] = NCI Yeast Anticancer Drug Screen. Data for the sgs1 mgt1 strain (AID 161);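 note: 0% = growth of cultures given vehicle only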; details: S. cerevisiae sgs1 mgt1 strain, hits give high values
Procedure, shortened: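 This yeast growth screen uses a strain with defined DNA-repair lesions; compound-treated growth is compared with vehicle-treated growth.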

[4] = NCI Yeast Anticancer Drug Screen. Data for the cln2 rad14 strain (AID 165);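 note: 0% = growth equal to vehicle treated cultures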; details: S. cerevisiae cln2 rad14 strain, hits give high values
Procedure, shortened: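 Yeast carrying cln2 and rad14 alterations (cell cycle control and DNA damage repair) were exposed to compounds. Growth inhibition was measured against vehicle-treated controls.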

[5] = NCI Yeast Anticancer Drug Screen. Data for the bub3 strain (AID 167); details: S. cerevisiae bub3 mutant strain, hits give high values
Procedure, shortened: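 Part of a panel of yeast mutants defective in DNA damage repair or cell cycle regulation. Each strain is grown with compound, and inhibition is calculated relative to solvent-treated cultures.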

[6] = NCI Yeast Anticancer Drug Screen. Data for the mlh1 rad18 strain (AID 175); details: S. cerevisiae mlh1 rad18 strain growth inhibition, hits give high values
Procedure, shortened: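 Growth inhibition of the yeast strain was measured after compound exposure and expressed relative to vehicle-treated controls. The strain carries defined defects in DNA damage repair.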

[7] = at 5.0 µM (retest, dose inferred, filed as 0.5)
[8] = at 50.0 µM (retest, dose inferred, filed as 5.0)

Structure (SMILES)	growth inhibition [1, 7]	growth inhibition [1, 8]	growth inhibition ([1]; at 50.0 µM)	growth inhibition [2, 7]	growth inhibition [2, 8]	growth inhibition ([2]; at 50.0 µM)	growth inhibition [3, 7]	growth inhibition [3, 8]	growth inhibition ([3]; at 50.0 µM)	growth inhibition [4, 7]	growth inhibition [4, 8]	growth inhibition ([4]; at 50.0 µM)	growth inhibition [5, 7]	growth inhibition [5, 8]	growth inhibition ([5]; at 50.0 µM)	growth inhibition [6, 7]	growth inhibition [6, 8]	growth inhibition ([6]; at 50.0 µM)
CCOc1ccc(C(CN2CCOCC2)C(C)=O)cc1OC (centres undefined)	-3%	30%	72.5% (active)	-27%	68%	77.7% (active)	-4%	30%	74.7% (active)	0%	28%	45.4%	-8%	81% (active)	78.7% (active)	–	–	–
Oc1ccccc1N=Cc1ccccc1	23%	75% (active)	61%	13%	35%	44.2%	21%	29%	60.6%	12%	45%	19.5%	56%	86% (active)	77.5% (active)	41%	81% (active)	72.5% (active)
N#CC1c2ccccc2C=CN1C(=O)CCCl (centres undefined)	7%	41%	6.05%	2%	36%	34.2%	11%	34%	53.5%	8%	42%	17.1%	15%	74% (active)	74.3% (active)	-11%	38%	29.1%
CN=C(N)N/N=C(\C)c1ccc2c(c1)Cc1ccccc1-2	32%	98% (active)	77.5% (active)	19%	99% (active)	59.9%	51%	96% (active)	84.2% (active)	42%	86% (active)	52.8%	48%	95% (active)	81.5% (active)	26%	96% (active)	92.7% (active)
N=C(N)Sc1cccc[n+]1[O-]	99% (active)	99% (active)	98.8% (active)	99% (active)	99% (active)	98.9% (active)	100% (active)	99% (active)	98.2% (active)	98% (active)	98% (active)	97.4% (active)	100% (active)	99% (active)	99% (active)	99% (active)	99% (active)	98.2% (active)
Cc1c2c(c(C)c3c[n+](C)ccc13)Oc1ccccc1O2	18%	24%	25.4%	12%	19%	61.6%	11%	21%	80.5% (active)	17%	20%	62.1%	28%	31%	85.6% (active)	24%	15%	-20.6%
CC(=O)c1ccc2c(c1)CCc1ccccc1-2	2%	85% (active)	12.5%	-33%	49%	-8.9%	2%	55%	36.1%	2%	8%	52.5%	45%	89% (active)	30.4%	1%	79% (active)	15.9%
COc1ccc(Nc2nc3ccc(C(F)(F)F)cc3nc2C(=O)O)cc1	10%	51%	30.6%	13%	46%	42.9%	21%	22%	40.6%	31%	37%	68.3%	7%	12%	60.5%	9%	48%	54.5%
CCOc1ccc(C(C[N+](=O)[O-])Sc2ccccc2N)cc1 (centres undefined)	36%	47%	73.5% (active)	36%	46%	92.1% (active)	42%	57%	92.7% (active)	29%	29%	83.9% (active)	32%	72% (active)	91.7% (active)	–	–	–
CCCCCCCCCCCC(=O)OC(C)C(=O)NCCCC (centres undefined)	0%	21%	-18.2%	0%	18%	13.6%	2%	68%	-2.05%	-2%	-3%	26.4%	-1%	9%	-5.95%	-17%	32%	75.2% (active)
OC(c1cc(-c2ccc(C(F)(F)F)cc2)nc(C(F)(F)F)c1)C1CCCCN1 (centres undefined)	23%	39%	56.1%	24%	35%	76.2% (active)	33%	60%	45.5%	31%	7%	25.7%	11%	36%	33.5%	34%	65%	–
CCOc1cc2c(cc1O)/C(=N\OC)C[C@@H]1[C@@H]2CC[C@]2(C)[C@@H](O)CC[C@@H]12	16%	59%	13.9%	0%	42%	-2.45%	5%	86% (active)	9.8%	23%	67%	24.8%	25%	71% (active)	13.6%	16%	68%	79.1% (active)
O=C1Nc2ccc(Br)cc2C1=O	-8%	95% (active)	96.9% (active)	-31%	64%	99.7% (active)	-5%	42%	99.8% (active)	-6%	36%	66.9%	-13%	98% (active)	99.4% (active)	–	–	–
NC1=C(Br)C(=O)c2ncccc2C1=O	56%	94% (active)	87.7% (active)	19%	86% (active)	91.5% (active)	34%	93% (active)	91.5% (active)	18%	90% (active)	90% (active)	9%	83% (active)	90.3% (active)	50%	95% (active)	–
O=C1c2ccccc2Cc2cccc(Cl)c21	15%	72% (active)	88.5% (active)	6%	15%	24.3%	4%	13%	28.6%	0%	5%	17.4%	1%	19%	13.8%	2%	17%	33%
OCCOSCCO	5%	-4%	-0.05%	2%	-4%	-14.1%	-8%	-2%	10.2%	6%	2%	15.8%	2%	6%	-6.5%	4%	-4%	-14.1%
Cc1cc(C(N)=O)cc(C)c1C(=O)OCCCl	-4%	-1%	31.7%	-5%	-2%	66.4%	-4%	-2%	-4.05%	-3%	-8%	-114%	-2%	-2%	51.9%	-57%	0%	58.1%
COc1ccc2nc3cc(Cl)ccc3c(NCCCCCN3CCCCC3)c2c1	-3%	70% (active)	77.6% (active)	-3%	31%	39%	-7%	26%	47.1%	1%	45%	63%	-4%	4%	59.4%	0%	47%	59.9%
Cc1nn(CCO)c(C)c1N=[N+]([O-])c1c(C)nn(CCO)c1C	12%	98% (active)	88.8% (active)	12%	98% (active)	91.8% (active)	24%	98% (active)	89.3% (active)	9%	95% (active)	86% (active)	20%	97% (active)	90.6% (active)	27%	98% (active)	89.1% (active)
CSc1nc(C)c(C(=O)CCN2CCN(c3ccccn3)CC2)s1	-3%	99% (active)	86.8% (active)	-3%	100% (active)	78% (active)	-23%	99% (active)	66.2%	-2%	99% (active)	43.4%	-1%	100% (active)	79.5% (active)	-3%	99% (active)	58.6%
